Experiment in all cases: NCI-60 one-dose screen, 48 h (100 = growth as untreated, 0 = no growth, -100 = all killed)
Experiment [1] deals with T-47D breast. The conditions noted are these: 10 µM.
In experiment [2] the test system is BT-549 breast. To be noted: 10 µM unless noted.
Experiment [3] concerns MDA-MB-435 melanoma. To be noted: 10 µM unless noted.
The test system of experiment [4] is SW-620 colon. The conditions noted are these: 10 µM unless noted.
The test system of experiment [5] is MCF7 breast. The conditions noted are these: 10 µM unless noted.
The test system of experiment [6] is HCT-116 colon. To be noted: 10 µM unless noted.
Experiment [7] concerns HCC-2998 colon. The conditions noted are these: 10 µM unless noted.
Experiment [8] has as its system KM12 colon. To be noted: 10 µM unless noted.

This is part of a sample that, as a whole, favours compounds with a hit. Of some 83,000 tested, about 20% had one in any assay.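 The test compound was applied at a single concentration to cells in 96-well plates for 48 hours, and percent growth was recorded.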 Unmarked numbers belong to inactive results. The source made the active and inactive calls. How the source made its calls: active means growth percent below 10; inactive means the rest.

As for `O=C(Nc1ccc(F)cc1)c1ccc(C(=O)Nc2ccc(F)cc2)cc1`, the growth in experiment [1] is 99.1%; in experiment [2] it was 112%; in experiment [3], 101%; in experiment [4], 109%; in experiment [5] it was 95.9%; in experiment [6], 96.2%. The growth is 111% in experiment [7] and 108% in experiment [8].
Regarding `Nc1nc(N)c(N=Nc2c(Br)cc(S(N)(=O)=O)cc2Br)c(N)n1`, the growth is 88.6% in experiment [1]; 100% in experiment [2]; 48.3% in experiment [3]; 98% in experiment [4]; 68.6% in experiment [5]; 103% in experiment [6]. Also, the growth in experiment [7] is 100%; in experiment [8], 61.3%.
Regarding `C[C@@H](Oc1cc(-c2cnn(C3CC4(CCCNC4)C3)c2)cnc1N)c1c(Cl)ccc(F)c1Cl` (some centres not stated), the growth was 20.4% in experiment [1]; 73.4% in experiment [2]; 12.6% in experiment [3]; -4.07% (active) in experiment [4]; -14.5% (active) in experiment [5]; -11.8% (active) in experiment [6]. For the same compound, the growth in experiment [7] was 15.3%.
Turning to `Fc1ccccc1Nc1ccc2nnc(-c3ccncc3)n2n1`, the growth is 85.3% in experiment [1]; 101% in experiment [2]; 106% in experiment [3]; 106% in experiment [4]; 94.7% in experiment [5]; 99.5% in experiment [6]. Also, the growth in experiment [7] was 107%; in experiment [8], 112%.
Take `COc1ccc(-c2nc(Nc3ccc(F)cc3)nc(Nc3ccc4c(c3)nc(C)n4Cc3ccccc3)n2)cc1`: the growth is 11.5% in experiment [1]; 70.7% in experiment [2]; 34.1% in experiment [3]; 45.7% in experiment [4]; 22.6% in experiment [5]; 23.4% in experiment [6]. For the same compound, the growth in experiment [7] is 45.5%; in experiment [8], 26%.
Regarding `Cc1ccc(-c2c3c(N)c4c(nc3nc3c2c(C)nn3-c2ccccc2)CCCC4)cc1`, the growth in experiment [1] was 92.6%; in experiment [2], 109%; in experiment [3], 96.4%; in experiment [4] it was 97.1%; in experiment [5], 94.2%; in experiment [6], 90.2%. In addition, the growth in experiment [7] was 107%; in experiment [8], 105%.
In the case of `Clc1nc(-c2ccccn2)nc2sc3c(c12)CCCCCC3`, the growth was 42.2% in experiment [1]; 85.1% in experiment [2]; 91.4% in experiment [3]; 102% in experiment [4]; 54% in experiment [5]; 84.5% in experiment [6]. The growth is 63.4% in experiment [7] and 91.6% in experiment [8].
On to `CCC(C)[C@H]1O[C@]2(CC[C@@H]1C)C[C@@H]1C[C@@H](C/C=C(\C)[C@@H](OC3C[C@H](OC)C(O[C@H]4C[C@H](OC)[C@@H](O)[C@H](C)O4)[C@H](C)O3)[C@@H](C)/C=C/C=C3\CO[C@@H]4[C@H](O)C(C)=C[C@@H](C(=O)O1)[C@]34O)O2` (some centres not stated), for which the growth was 18.1% in experiment [1]; -26.3% (active) in experiment [2]; 3.2% (active) in experiment [3]; 18.5% in experiment [4]; 6.74% (active) in experiment [5]; -89.2% (active) in experiment [6]. For the same compound, the figures for the growth in experiment [7] and in experiment [8] were -82.3% (active) and -11.8% (active), respectively.
As for `O=c1nc(NO)[nH]c(=O)n1Cc1ccccc1`, the growth in experiment [1] was 92.8%; in experiment [2], 103%; in experiment [3], 101%; in experiment [4], 108%; in experiment [5] it was 98.9%; in experiment [6] it was 105%. For the same compound, the values for the growth in experiment [7] and in experiment [8] were 106% and 105%, respectively.
For `CCCOC(=O)c1ccc2c(c1)[N+](=O)C(C(=O)c1ccccc1)=C(C(F)(F)F)[N+]2=O`, the growth is -83.2% (active) in experiment [1]; -83.9% (active) in experiment [2]; -89.5% (active) in experiment [3]; -82.5% (active) in experiment [4]; -69.7% (active) in experiment [5]; -73% (active) in experiment [6]. In addition, the values for the growth in experiment [7] and in experiment [8] were -87.6% (active) and -81.6% (active), respectively.
In the case of `CCCCc1ccc(C(O)(CCN2CC3CCC(CC3)C2)c2ccccc2)cc1` (configuration not stated), the growth in experiment [1] is 73.8%; in experiment [2] it was 90.2%; in experiment [3] it was 98.2%; in experiment [4] it was 95.7%; in experiment [5] it was 95.7%; in experiment [6], 77%. For the same compound, the growth in experiment [7] was 90.1%; in experiment [8], 93.2%.
`C[C@H]1C(=O)C23CCC1C[C@@]21O[C@@H]2C(C)(C)C=CC(=O)C23COC1=O`: the growth was 98.4% in experiment [1]; 106% in experiment [2]; 107% in experiment [3]; 108% in experiment [4]; 99.5% in experiment [5]; 96.5% in experiment [6]. Also, the growth in experiment [7] was 104%; in experiment [8] it was 113%.
Regarding `Cc1cc(O)cc2c1[C@H]1CC[C@]3(C)[C@@H](O)CC[C@H]3[C@@H]1C=C2`, the growth is 96.5% in experiment [1]; 100% in experiment [2]; 7.81% (active) in experiment [3]; 72% in experiment [4]; 109% in experiment [5]; 86.6% in experiment [6]. Besides, the growth was 48.4% in experiment [7] and 102% in experiment [8].
In the case of `COc1ccc2c(c1)c(=O)oc1c(C)c(OCC(C)=O)ccc12`, the growth in experiment [1] is 104%; in experiment [2] it was 102%; in experiment [3], 89.4%; in experiment [4], 101%; in experiment [5], 101%; in experiment [6] it was 104%. The growth in experiment [7] is 98.1%; in experiment [8], 96.6%.
Regarding `O=C1/C(=C/c2ccc(Cl)cc2)CN(Cc2cn(CCCNc3ccnc4cc(Cl)ccc34)nn2)C/C1=C\c1ccc(Cl)cc1`, the growth in experiment [1] is -10.8% (active); in experiment [2], -87.6% (active); in experiment [3], -86.7% (active); in experiment [4] it was -75.6% (active); in experiment [5], -97.9% (active); in experiment [6] it was -64.4% (active). In addition, the growth is -88% (active) in experiment [7] and -75.1% (active) in experiment [8].
With `CCN1CCN(c2nc3ccccc3c3c(=O)c4cc(F)ccc4sc23)CC1`, the growth in experiment [1] is 65.1%; in experiment [2], 85.7%; in experiment [3], 10.2%; in experiment [4] it was 37.2%; in experiment [5], 65.1%; in experiment [6], 54.8%. In addition, the growth was 64.9% in experiment [7] and 48.5% in experiment [8].

The record behind these values is PubChem BioAssay (NCI).
